Source: paper PMC4336329 (PLoS ONE, 2015)
The campaign covered roughly 310,000 compounds. About 14,000 (4.5%) showed an effect of 50% or more. Effects have a minus sign here. The list comes from a sample in which strong results are over-represented; it also holds similar structures and randomly drawn compounds.
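Note: peak tail current of the secondary pulse compared with the same well before compound.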

What follows are compounds tested against human ether-à-go-go-related gene (hERG) potassium channel (human, UniProt Q12809) (assay: primary screen, population patch clamp on CHO cells stably expressing hERG; higher = less effect of the substance).
human ether-à-go-go-related gene (hERG) potassium channel, sequence (Q12809 whole entry, looked up): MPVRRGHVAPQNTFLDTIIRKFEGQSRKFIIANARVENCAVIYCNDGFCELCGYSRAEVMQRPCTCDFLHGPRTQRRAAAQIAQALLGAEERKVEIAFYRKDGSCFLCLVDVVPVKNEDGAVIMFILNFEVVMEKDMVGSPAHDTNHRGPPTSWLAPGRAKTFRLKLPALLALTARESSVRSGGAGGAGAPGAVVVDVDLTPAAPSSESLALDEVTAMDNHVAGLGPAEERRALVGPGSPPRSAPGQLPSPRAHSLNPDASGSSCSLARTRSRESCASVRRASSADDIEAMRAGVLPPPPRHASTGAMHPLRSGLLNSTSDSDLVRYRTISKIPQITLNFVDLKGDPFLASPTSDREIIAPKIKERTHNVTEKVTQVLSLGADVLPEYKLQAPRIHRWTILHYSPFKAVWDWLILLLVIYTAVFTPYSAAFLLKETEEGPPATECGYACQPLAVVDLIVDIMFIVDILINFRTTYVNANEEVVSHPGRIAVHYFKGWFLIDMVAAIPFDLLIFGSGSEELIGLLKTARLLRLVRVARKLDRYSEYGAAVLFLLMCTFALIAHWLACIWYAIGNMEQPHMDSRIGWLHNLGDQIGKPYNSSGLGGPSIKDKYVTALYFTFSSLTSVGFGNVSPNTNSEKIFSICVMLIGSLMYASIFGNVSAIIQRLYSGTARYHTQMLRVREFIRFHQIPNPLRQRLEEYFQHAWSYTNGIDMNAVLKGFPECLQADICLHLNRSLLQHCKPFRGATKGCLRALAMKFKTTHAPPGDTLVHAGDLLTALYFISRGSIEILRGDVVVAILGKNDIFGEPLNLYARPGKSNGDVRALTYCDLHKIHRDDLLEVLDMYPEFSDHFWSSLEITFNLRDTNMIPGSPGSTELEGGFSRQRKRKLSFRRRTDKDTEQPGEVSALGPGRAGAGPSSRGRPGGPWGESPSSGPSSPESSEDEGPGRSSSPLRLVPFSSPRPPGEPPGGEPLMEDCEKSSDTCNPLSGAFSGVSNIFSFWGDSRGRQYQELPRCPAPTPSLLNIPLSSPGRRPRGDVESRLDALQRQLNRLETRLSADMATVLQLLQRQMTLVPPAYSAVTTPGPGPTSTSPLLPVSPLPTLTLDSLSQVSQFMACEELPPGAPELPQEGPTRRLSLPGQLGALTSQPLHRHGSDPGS
`CCOC(=O)c1nc(C)sc1-c1ccnn1S(=O)(=O)c1ccccc1C(F)(F)F` was tested, and the “hERG current change (%, negative = inhibition) at 10uM” value was -25.1%. With `COC(=O)c1ccc(CN2CCN(Cc3ccc(F)cc3)C(CCO)C2)cc1` (stereo not shown) the “hERG current change (%, negative = inhibition) at 10uM” value was 10.1%. With `COc1ccc(-c2nc(CSCC(=O)N3CCC(C(N)=O)CC3)c(C)o2)cc1OC` the “hERG current change (%, negative = inhibition) at 10uM” value was -0.184%. In the case of `CCN(CC(=O)Nc1ccc(Br)cc1)C(=O)Cc1cccc(F)c1`, the “hERG current change (%, negative = inhibition) at 10uM” value is reported as -17.4%. `Cc1c(C(=O)O)cccc1-c1ccc(/C=N/Nc2ccc(Br)cc2)o1` was tested, and the “hERG current change (%, negative = inhibition) at 10uM” value was 30.2%. With `CCc1ccc(C(=O)N/N=C(\C)c2ccncc2)s1` the “hERG current change (%, negative = inhibition) at 10uM” value was -11.1%. For `Cc1c(C(=O)NCc2ccco2)cccc1[N+](=O)[O-]`, the “hERG current change (%, negative = inhibition) at 10uM” value was -6.07%. `Cc1cc(C)n(CCCN2CCC(C(=O)Nc3cccc(-c4cccc(F)c4)c3)CC2)n1` was tested, and the “hERG current change (%, negative = inhibition) at 10uM” value was -80.4%. `C=CCN(CC=C)C(=S)NC(=O)c1ccc(OC)c(Br)c1` was tested, and the “hERG current change (%, negative = inhibition) at 10uM” value was 5.1%. In the case of `COC(=O)CCCC(=O)NC1CC(C)(C)Cc2c1cnn2-c1ccc(C)cc1` (stereo not shown), the “hERG current change (%, negative = inhibition) at 10uM” value is reported as -24.7%. `Cc1ccc(C(=O)N/C(=C\c2ccc(-c3ccc(Br)cc3)o2)C(=O)NC2CCS(=O)(=O)C2)cc1` (stereo not shown) was tested, and the “hERG current change (%, negative = inhibition) at 10uM” value was -5.68%. `CC(C)(C)NC(=O)CSc1nnc(-c2ccco2)n1Cc1ccco1` was tested, and the “hERG current change (%, negative = inhibition) at 10uM” value was -5.83%. In the case of `Cc1c(C(=O)N2CCC3(CC2)CC(=O)c2ccccc2O3)cccc1[N+](=O)[O-]`, the “hERG current change (%, negative = inhibition) at 10uM” value is reported as -83.2%. In the case of `Cc1nc(-c2ccccc2O)n(S(=O)(=O)N(C)C)n1`, the “hERG current change (%, negative = inhibition) at 10uM” value is reported as -4.34%. `COc1ccc(OC)c2nc(-c3cccnc3)ccc12` was tested, and the “hERG current change (%, negative = inhibition) at 10uM” value was 10.2%. In the case of `CCOC(=O)C1(Cc2ccccc2)CCN(Cc2cccn2-c2cccnc2)CC1`, the “hERG current change (%, negative = inhibition) at 10uM” value is reported as -39%. For `CC1(C)CC(=O)c2c(O)c(-c3ccccc3)c(=O)n(-c3ccccc3)c2C1`, the “hERG current change (%, negative = inhibition) at 10uM” value was -6.83%. `Brc1c(CSc2nc3ccccc3o2)nc2ncccn12` was tested, and the “hERG current change (%, negative = inhibition) at 10uM” value was -51.8%. In the case of `Cc1ccc(C(=O)N/C(=C/c2ccco2)C(=O)NCCCn2ccnc2)cc1`, the “hERG current change (%, negative = inhibition) at 10uM” value is reported as -64.7%. With `CN(C(=O)COC(=O)c1cn(C)c2ccccc12)C1CCCCC1` the “hERG current change (%, negative = inhibition) at 10uM” value was 6.55%. `O=C(CCCn1c(=S)[nH]c2ccsc2c1=O)NCc1ccco1` was tested, and the “hERG current change (%, negative = inhibition) at 10uM” value was 18.8%. For `CCCNC(=O)c1nn2cc(Br)cnc2c1Cl`, the “hERG current change (%, negative = inhibition) at 10uM” value was -73.2%. For `COC(C(=O)N/N=C(\C)CC(=O)Nc1ccc(Cl)cc1C)c1ccccc1` (stereo not shown), the “hERG current change (%, negative = inhibition) at 10uM” value was -10.5%. For `COc1ccc(-c2nc(C#N)c(NCC3CCCO3)o2)cc1OC` (stereo not shown), the “hERG current change (%, negative = inhibition) at 10uM” value was 6.28%. With `O=C(CCCC(=O)OCC1CCCO1)OCC1CCCO1` (stereo not shown) the “hERG current change (%, negative = inhibition) at 10uM” value was 8.27%. For `Cc1ccc(-n2nc3c(=O)n(CC(=O)NCCc4ccc(Cl)cc4)nc(C)c3c2C)cc1`, the “hERG current change (%, negative = inhibition) at 10uM” value was -10.2%. For `CN1C(=O)CC(c2ccccc2)C1=O` (stereo not shown), the “hERG current change (%, negative = inhibition) at 10uM” value was 3.18%. For `Cc1noc2ncnc(N3CCN(c4cccc(Cl)c4)CC3)c12`, the “hERG current change (%, negative = inhibition) at 10uM” value was -52%. `C=CCn1c(SCC(=O)Nc2ccc3c(c2)OCCO3)nnc1-c1ccco1` was tested, and the “hERG current change (%, negative = inhibition) at 10uM” value was -63.3%. `O=C(NCc1ccc(F)cc1)C(C(=O)NCc1ccc(F)cc1)c1ncc(C(F)(F)F)cc1Cl` was tested, and the “hERG current change (%, negative = inhibition) at 10uM” value was 1.56%. With `COc1ccc2c(c1)C(=O)N(Cc1ccccc1)C(=O)C2(C)C` the “hERG current change (%, negative = inhibition) at 10uM” value was 6.19%. `O=C(O)c1ccccc1C(=O)c1ccc(-c2ccccc2)cc1` was tested, and the “hERG current change (%, negative = inhibition) at 10uM” value was 17.2%. In the case of `CS(=O)(=O)c1ccc(Cl)c(NC(=O)c2cc(S(=O)(=O)N3CCOCC3)ccc2N2CCCC2)c1`, the “hERG current change (%, negative = inhibition) at 10uM” value is reported as -81.3%. `Cc1csc(NC(=O)CSc2nnc(-c3ccoc3C)o2)n1` was tested, and the “hERG current change (%, negative = inhibition) at 10uM” value was 4.99%. With `O=C(COC(=O)c1ccccc1F)Nc1cccnc1Cl` the “hERG current change (%, negative = inhibition) at 10uM” value was -2.16%. `CCO[C@H]1OC(C(=O)Nc2ccccc2)=C[C@@H](c2cn(C(C)=O)c3ccccc23)[C@@H]1CCCO` was tested, and the “hERG current change (%, negative = inhibition) at 10uM” value was -62.5%. In the case of `O=C(O)CCC(NC(=O)c1cncc(O)c1)C(=O)O` (stereo not shown), the “hERG current change (%, negative = inhibition) at 10uM” value is reported as -4.94%. With `COc1ccc(S(=O)(=O)NCc2cccnc2)cc1OC` the “hERG current change (%, negative = inhibition) at 10uM” value was 17.1%. With `O=C(CSc1nnc2ncccn12)Nc1cccc2ccccc12` the “hERG current change (%, negative = inhibition) at 10uM” value was 5.09%. For `COc1ccc(S(=O)(=O)NCC(c2cccnc2)N2CCN(Cc3ccccc3)CC2)cc1` (stereo not shown), the “hERG current change (%, negative = inhibition) at 10uM” value was -58.5%. For `Cc1c(OCC(=O)NCCCN2CCOCC2)ccc2c1oc(=O)c1ccccc12`, the “hERG current change (%, negative = inhibition) at 10uM” value was -46.6%. With `COc1ccc(/C=C(\NC(=O)c2ccc(C)cc2)C(=O)NCC2CCCO2)cc1` (stereo not shown) the “hERG current change (%, negative = inhibition) at 10uM” value was -8.44%. With `Cc1nc(CC(=O)NNS(=O)(=O)c2ccc(F)c(Cl)c2)cs1` the “hERG current change (%, negative = inhibition) at 10uM” value was 20%. `CCCCC1=CC2=CC(=O)C(C)(OC(=O)CC)C(=O)C2=CN1Cc1ccc(OC)cc1` (stereo not shown) was tested, and the “hERG current change (%, negative = inhibition) at 10uM” value was -55.1%. In the case of `O=C(CN1C(=O)c2ccc([N+](=O)[O-])cc2C1=O)NCc1ccco1`, the “hERG current change (%, negative = inhibition) at 10uM” value is reported as 12.4%. For `O=C1C(=O)N(c2ccccn2)C(c2ccc(Br)cc2)/C1=C(/O)c1ccc(Br)cc1` (stereo not shown), the “hERG current change (%, negative = inhibition) at 10uM” value was -47.8%.
